Among all 300,000 compounds or so, about 5,400 (1.8%) were called active. Another 28% or so got no clear call; they are omitted. The full list was thinned out, with actives kept by preference. Unmarked numbers belong to inactive results. The call rests on the fitted dose curve; tested in HEK293 cells.
On the % scale 0 is the no-effect control and ±100 the full control effect; potency means the concentration at half of the fitted maximal effect.

This assay can be described thus: qHTS for inhibitors of binding or entry into cells for Marburg Virus. Conditions: Marburg virus pseudotyped entry inhibition, cell reporter; series mostly up to 37.8 µM; activity change, negative = inhibition: at the top concentration.
In the case of `Cc1ccc(S(=O)(=O)NCC(=O)Nc2ccc3c(c2)OCCO3)cc1`, the “activity change, negative = inhibition” value is 4.18%.
For `CC(=O)c1c(C)[nH]c(C(=O)COC(=O)c2cccs2)c1C`, the “activity change, negative = inhibition” value is -11.6%.
Turning to `Cc1ccc(S(=O)(=O)C2(S(=O)(=O)c3ccc(C)cc3)CCCC2)cc1`, the Potency is 3.98 µM (active).
In the case of `CCOc1cc(CNn2c(C)nnc2SCC(=O)NC(C)(C)C)ccc1OCC(=O)NC(C)(C)C`, the “activity change, negative = inhibition” value was 8.16% [at 46.1 µM].
Regarding `CC(C)c1ccc(/C=C/C(=O)NCCCN2CCOCC2)cc1`, the “activity change, negative = inhibition” value was -28.2%.
Turning to `CCCOc1ccc(Cn2ccnc2)cc1[N+](=O)[O-]`, the “activity change, negative = inhibition” value is 1%.
As for `O=C(NNc1c2ccccc2nc2ccccc12)c1cc2ccccc2cc1O`, the Potency is 3.16 µM (active).
As to `O=C(NCCN1CCOC1=O)C1CCC(=O)N(CCc2ccc(Cl)cc2)C1` (centres undefined), the “activity change, negative = inhibition” value is -1.16%.
On to `O=C(c1ccc2c(c1)N(Cc1ccc(Cl)cc1)C(=O)c1ccccc1S2(=O)=O)N1CCCCC1`, for which the “activity change, negative = inhibition” value is 13.1% [at 46.1 µM].
For the molecule `CCS(=O)(=O)Nc1ccc(C2=NN(S(=O)(=O)c3ccc(F)cc3)C(c3ccco3)C2)cc1` (centres undefined), the Potency was 18.3 µM (active).
`CCOc1cccc(NC(=O)Cn2nc(-c3ccc4c(c3)OCCO4)ccc2=O)c1`: the “activity change, negative = inhibition” value was 9.43%.
Regarding `CCCCCCCCn1c2c(c(=N)c3c1CCC3)CCCC2`, the Potency is 5.01 µM (active).
Take `CCOC(=O)CC1=C(C(=O)OCC)[C@H](c2cc(OC)c(OC)cc2OC)C(C#N)=C(N)O1`: the “activity change, negative = inhibition” value is 0.118%.
In the case of `CCOC(=O)C1=C(CN2CCCCCC2)NC(=O)NC1c1cccc([N+](=O)[O-])c1` (centres undefined), the “activity change, negative = inhibition” value was -3.93% [at 46.1 µM].
On to `CCOc1ccc(CN2CCCN(C)CC2)cc1`, for which the “activity change, negative = inhibition” value is -2.41%.
As for `Cc1ccc(NC(=O)c2ccccn2)cc1S(=O)(=O)N1CCOCC1`, the “activity change, negative = inhibition” value was 1.1%.
In the case of `Cc1ccc(-c2csc(NC(=O)C3=COCCO3)n2)cc1C`, the “activity change, negative = inhibition” value was -17.8% [at 46.1 µM].
Regarding `CC(=O)N1CCc2ccc(N)cc21`, the “activity change, negative = inhibition” value was -11.8% [at 46.1 µM].
Consider `CCN(CC)c1ccc(/C=N/Nc2nc(C)cc(=O)[nH]2)cc1`, for which the “activity change, negative = inhibition” value was -19.9%.
On to `CSc1ccc(S(=O)(=O)N2CCC(C(=O)NCc3ccncc3)CC2)cc1`, for which the “activity change, negative = inhibition” value was 19% [at 46.1 µM].
As to `CCc1ccccc1N(CC(=O)NCC1CCCO1)C(=O)CCC(=O)Nc1nccs1` (centres undefined), the “activity change, negative = inhibition” value is 5.09% [at 46.1 µM].
With `CC(C)CO/N=C1\C[C@@H](O)[C@@H](O)[C@@H]2[C@@H]3C(=O)N(C[C@@H]4CCCO4)C(=O)[C@@H]3CC[C@@H]12`, the “activity change, negative = inhibition” value was -9.86% [at 14.2 µM].
For `Cc1c(C)n2c(SCC(=O)NC3CCCC3)nnc2[nH]c1=O`, the “activity change, negative = inhibition” value is 22.3% [at 46.1 µM].
In the case of `CC(=O)Nc1ccc(NC(=O)CS(=O)(=O)c2cn(CC(=O)N3CCCCC3)c3ccccc23)cc1`, the “activity change, negative = inhibition” value is 8.57%.
`Cc1ccccc1N(C(=O)CNC(=O)c1cccs1)C(C(=O)NC1CCCC1)c1ccncc1` (centres undefined): the “activity change, negative = inhibition” value was -23.4% [at 46.1 µM].
The same measure, in the same setting: under `COc1ccc(/C=C/c2noc(-c3ccccc3O)n2)cc1OC` stands -4.78% [at 46.1 µM]; under `Cc1ccc(Oc2cnn(-c3ccccc3)c(=O)c2Br)cc1`, 1.31% [at 46.1 µM]; under `COc1cc(OC)cc(-c2c(-c3cccs3)c3cc(-c4ccc(OC)cc4F)ccc3n2C)c1`, -2.74%.
As for `COc1ccc(OCC(=O)NCCS(=O)(=O)N2CCN(c3ccc(F)cc3)CC2)cc1`, the “activity change, negative = inhibition” value is -0.979% [at 46.1 µM].
For the molecule `CCN1CCN(c2nc(Nc3cccc(F)c3)nc(N)c2[N+](=O)[O-])CC1`, the Potency was 12.6 µM (active).
As to `CN1CCC[C@@H]1CCO[C@](C)(c1ccccc1)c1ccc(Cl)cc1`, the Potency was 9.2 µM (active).
As for `O=C1NC(c2ccccc2)Cc2ccncc21` (centres undefined), the “activity change, negative = inhibition” value is 18%.
`Cc1ccccc1N1CCN(C(=O)c2cccnc2)CC1`: the “activity change, negative = inhibition” value was 4.39% [at 46.1 µM].
Turning to `COc1cc(SC)ccc1C(=O)Nc1cc(C)ccn1`, the Potency was 14.6 µM (active).
Regarding `O=C(C/C(=N\O)c1ccccc1O)C(F)F`, the “activity change, negative = inhibition” value is 1.48%.
On to `CC1CN(C(=O)CCC(=O)NCCCN2CCC(Cc3ccccc3)CC2)c2cc(Cl)ccc2O1` (centres undefined), for which the Potency is 11.2 µM (active).
For `CCCCN(C(=O)c1ccc(C)o1)c1c(N)n(CCCC)c(=O)[nH]c1=O`, the “activity change, negative = inhibition” value was 5.78%.
Take `Cc1cccc(-n2nc3c(c2NC(=O)c2cc4ccccc4o2)CS(=O)(=O)C3)c1`: the “activity change, negative = inhibition” value is 0.783%.
Consider `O=C1c2cccc3c([N+](=O)[O-])ccc(c23)C(=O)N1CC1CCCO1` (centres undefined), for which the Potency is 23.1 µM (active).
Take `Cc1c(Cl)cccc1NC(=S)NCC(O)c1ccccc1` (centres undefined): the “activity change, negative = inhibition” value was -1.89%.
For the molecule `COC(=O)Cc1ccc(NC(=S)NCc2ccccc2)cc1`, the “activity change, negative = inhibition” value was 1.35%.
As to `Cc1ccc(CCC(=O)Nc2ncc(Cc3cc(Cl)ccc3Cl)s2)o1`, the Potency was 0.651 µM (active).
As to `CN(CC(=O)Nc1ccc(C(N)=O)cc1)S(=O)(=O)c1ccc2c(c1)OCCO2`, the “activity change, negative = inhibition” value was 8.9% [at 46.1 µM].
The same measure, in the same setting: under `CCOc1cc(N2CCOCC2)c(OCC)cc1NC(=O)COc1cccc(Cl)c1` stands -3.98%.
On the same count and under the same terms, for `CC(NC(=O)c1ccccc1)C(=O)OCC(=O)Nc1cccc(S(=O)(=O)N2CCCC2)c1` (centres undefined) the value was -30.3%; for `CC1(C)C(=O)CCC2(C)C1=CCC1C2C(=O)CC2(C)C1CCC2(O)C(=O)CO` (centres undefined), -26.4%; for `Cc1ccc(C(=O)NNC(=O)c2ccncc2)cc1S(=O)(=O)N1CCCCC1`, -0.132%.
With `CCC(=O)Oc1cccc(C(=O)Nc2ccc(-c3nnc(-c4ccco4)o3)cc2)c1`, the “activity change, negative = inhibition” value was -28.3%.
Consider `Cc1cc(NC(=O)c2cc3ccccc3o2)no1`, for which the “activity change, negative = inhibition” value was 10.1% [at 46.1 µM].

These data come from PubChem BioAssay AID540276 (National Center for Advancing Translational Sciences (NCATS), 2011).
